# Results: the supplement of paper PMC9135407
# Several values for one entry are separate records, joined by “and”; a condition that tells them apart may be missing. Identical values can stand only once. Counter-ions that a name gives are not always drawn. Among all 5,800 compounds or so, about 620 (11%) showed activity. This excerpt belongs to a sample that is enriched for actives. Unmarked numbers belong to inactive results.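 Rule for the calls: active = score above a cut-off or among the top three wells of a plate; in these data no inactive exceeds 0.85.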
# System: primary human hepatic stellate cells (donor 1)
# Experiment: scaled lipid accumulation score (0 = DMSO-like, 1 = nortriptyline-like); higher = stronger HSC inactivation (lipid re-accumulation), active = hit call of the paper
# Details: 48 h
# [1] = library stock concentration: 80 uM
# [2] = library stock concentration: 400 uM
# [3] = library stock concentration: 2 mM
# [4] = library stock concentration: 3.33 mM
# [5] = library stock concentration: 10 mM
# [6] = library stock concentration: 1 mM
smiles,measurement,setting,value
COc1ncc(-c2ccc3nccc(-c4ccnnc4)c3c2)cc1NS(=O)(=O)c1ccc(F)cc1F,scaled lipid accumulation score,[1],≤ -0.009
same,scaled lipid accumulation score,[2],≤ -0.009
same,scaled lipid accumulation score,[3],≤ -0.009
same,scaled lipid accumulation score,[4],0.066
same,scaled lipid accumulation score,[5],0.479 and 0.24
O=C(Nc1ccccc1)C12CC1C(=NO)c1ccccc1O2 (centres undefined),scaled lipid accumulation score,[5],≤ -0.006
Clc1cccc(Nc2nnc(-c3ccccc3)c3ccccc23)c1,scaled lipid accumulation score,[5],0.162
same,scaled lipid accumulation score,library stock concentration: 15.1 mM,0.258
CCCCCCCCCC(=O)N[C@H](CN1CCOCC1)[C@H](O)c1ccccc1 (racemic) [DL-threo-PDMP (hydrochloride)],scaled lipid accumulation score,[6],0.001
CCCn1c(=O)c(C)cn2nc(N)nc12,scaled lipid accumulation score,[5],≤ 0 and 0.03
C=C1CC[C@@H]2[C@](C)(CO)[C@H](O)CC[C@@]2(C)[C@@H]1C/C=C1/C(=O)OC[C@H]1O [Andrographolide],scaled lipid accumulation score,[4],0.094
same,scaled lipid accumulation score,[5],0.785
C[C@@H]1C[C@H]2[C@@H]3C[C@H](F)C4=CC(=O)C(Cl)=C[C@]4(C)[C@@]3(F)[C@@H](O)C[C@]2(C)[C@@]1(O)C(=O)CO,scaled lipid accumulation score,[5],≤ 0
CC1(C)S[C@@H]2[C@H](NC(=O)[C@H](N)c3ccc(O)cc3)C(=O)N2[C@H]1C(=O)O [Amoxicillin Sodium],scaled lipid accumulation score,[4],≤ 0
same,scaled lipid accumulation score,[5],≤ 0
CC1(C)S[C@@H]2[C@H](NC(=O)[C@H](N)c3ccc(O)cc3)C(=O)N2[C@H]1C(=O)O,scaled lipid accumulation score,[5],0.145
CC1(C)S[C@@H]2[C@H](NC(=O)[C@H](N)c3ccc(O)cc3)C(=O)N2[C@H]1C(=O)O [Amoxicillin],scaled lipid accumulation score,,0.056
same,scaled lipid accumulation score,[4],≤ 0
same,scaled lipid accumulation score,[5],0.044 and ≤ 0
O=C(CCC/C=C\C[C@@H]1C(/C=C/[C@@H](O)COc2cccc(C(F)(F)F)c2)[C@H](O)C[C@@H]1O)NC(CO)CO (some centres undefined) [Fluprostenol serinol amide],scaled lipid accumulation score,[6],≤ 0
"c1ccc(C2CN3CCSC3=N2)cc1 (single isomer, unassigned; (-)) [(-)-Tetramisole hydrochloride]",scaled lipid accumulation score,[5],≤ -0.055
CCCCC(C)(O)C/C=C/[C@H]1[C@H](O)CC(=O)[C@@H]1CCCCCCC(=O)OC (some centres undefined) [Misoprostol],scaled lipid accumulation score,[6],≤ 0
same,scaled lipid accumulation score,library stock concentration: 5.2 mM,≤ 0
CCCCC[C@H](O)/C=C/[C@@H]1[C@@H](CCCCCCC(=O)O)[C@H](O)C[C@@H]1O [11.beta.-Prostaglandin F1.beta.],scaled lipid accumulation score,[6],≤ 0
COc1cc2ncnc(Nc3ccc(F)c(Cl)c3)c2cc1OCCCN1CCOCC1 [Iressa],scaled lipid accumulation score,[5],0.9 (active)
CC(C)[C@H](O)C(=O)O [(S)-(+)-2-hydroxy-3-Methylbutyric Acid],scaled lipid accumulation score,[6],≤ 0
CN(C)c1ccc(/C=C2/C(=O)Nc3ccccc32)cc1,scaled lipid accumulation score,[5],≤ 0 and 0.041
same,scaled lipid accumulation score,library stock concentration: 18.9 mM,0.01
Cc1cc(C)c(/C=C2\C(=O)Nc3ccccc32)[nH]1 [Semaxanib (SU5416)],scaled lipid accumulation score,[4],≤ 0
same,scaled lipid accumulation score,[5],0.145
Cc1cc(C)c(/C=C2\C(=O)Nc3ccccc32)[nH]1,scaled lipid accumulation score,[6],≤ 0
same,scaled lipid accumulation score,[5],≤ 0 and 0.011
Cc1cc(C)c(/C=C2\C(=O)Nc3ccccc32)[nH]1 [VEGF Receptor 2 Kinase Inhibitor III],scaled lipid accumulation score,[4],≤ 0
CC(C)(C)OC(=O)Nc1ccc(-c2cc(C(=O)NCCCCCCC(=O)NO)no2)cc1,scaled lipid accumulation score,[6],≤ 0
CC(=O)OCC(=O)[C@@]1(O)CC[C@H]2[C@@H]3C[C@H](C)C4=CC(=O)C=C[C@]4(C)[C@H]3[C@@H](O)C[C@@]21C,scaled lipid accumulation score,[5],≤ 0
COc1ccc(CCN(C)CCc2ccc(OC)c(OC)c2)cc1OC [YS-035 hydrochloride],scaled lipid accumulation score,[5],0.011 and 0.112
Br.Br.CN(CCc1ccc(Cl)c(Cl)c1)CCN1CCCC1 [BD 1008 dihydrobromide],scaled lipid accumulation score,[5],0.882 (active)
CN1CCN(CCc2ccc(Cl)c(Cl)c2)CC1 [BD 1063 dihydrochloride],scaled lipid accumulation score,[5],0.684
C[C@H](NCc1ccc(OCc2cccc(F)c2)cc1)C(N)=O [Safinamide Mesylate],scaled lipid accumulation score,[4],≤ 0
same,scaled lipid accumulation score,[5],≤ 0
CC(C)OC(=O)CCC/C=C/C[C@H]1C(=O)C[C@@H](O)[C@@H]1/C=C/[C@@H](O)COc1cccc(C(F)(F)F)c1 [9-keto Fluprostenol isopropyl ester],scaled lipid accumulation score,[6],≤ 0
"C=C1C[C@@H](O)[C@H](/C=C/[C@@H](O)C(C)(C)CCCC)[C@H]1C/C=C\CCCC(=O)O [9-deoxy-9-methylene-16,16-dimethyl Prostaglandin E2]",scaled lipid accumulation score,[6],≤ 0
CCOC(=O)c1cnc2ccc(-c3cncc(NS(=O)(=O)c4ccccc4)c3)cn12 [listing 1 of 2 here],scaled lipid accumulation score,[4],0.492
CCOC(=O)c1cnc2ccc(-c3cncc(NS(=O)(=O)c4ccccc4)c3)cn12 [listing 2 of 2 here],scaled lipid accumulation score,[5],0.915 (active)
CCCCC[C@H](O)/C=C/[C@H]1C(=O)C[C@H](O)[C@@H]1C/C=C\CCCC(=O)NCCO [Prostaglandin D2 Ethanolamide],scaled lipid accumulation score,[6],≤ 0
CCC(C)C1OC2(CCC1C)CC1CC(CC=C(C)C(OC3CC(OC)C(OC4CC(OC)C(O)C(C)O4)C(C)O3)C(C)C=CC=C3COC4C(O)C(C)=CC(C(=O)O1)C34O)O2 (centres undefined) [Ivermectin],scaled lipid accumulation score,[4],0.007
same,scaled lipid accumulation score,[5],0.198
CCC(=O)NC[C@H](Cc1ccc(OCCc2nc(-c3ccccc3)oc2C)cc1)N/C(C)=C\C(=O)c1ccc(C(F)(F)F)cc1,scaled lipid accumulation score,[5],≤ -0.001
NC[C@H]1CC[C@H](C(=O)Oc2ccc(CCC(=O)O)cc2)CC1,scaled lipid accumulation score,[5],≤ 0
COC(=O)N[C@@H](C)CNc1nccc(-c2cn(C(C)C)nc2-c2cc(Cl)cc(NS(C)(=O)=O)c2F)n1,scaled lipid accumulation score,[4],≤ -0.009
same,scaled lipid accumulation score,[5],0.655
CNCCCC12CCC(c3ccccc31)c1ccccc12.Cl [Maprotiline hydrochloride] [listing 1 of 2 here],scaled lipid accumulation score,library stock concentration: 6.4 mM,1.05 (active)
same,scaled lipid accumulation score,[5],0.918 (active) and 1.23 (active)
CNCCC[C@]12CC[C@H](c3ccccc31)c1ccccc12.Cl [Maprotiline hydrochloride],scaled lipid accumulation score,,0.944 (active)
CNCCCC12CCC(c3ccccc31)c1ccccc12.Cl [Maprotiline HCl],scaled lipid accumulation score,[5],1.31 (active)
CNCCCC12CCC(c3ccccc31)c1ccccc12.Cl [Maprotiline hydrochloride] [listing 2 of 2 here],scaled lipid accumulation score,[5],1.59 (active)
O=C(O)C1CCCNC1 (centres undefined),scaled lipid accumulation score,,≤ 0
same,scaled lipid accumulation score,[5],0.207
CCCCC[C@@](C)(O)/C=C/[C@@H]1[C@@H](C/C=C\CCCC(=O)O)[C@@H](O)C[C@H]1O [15(R)-15-methyl Prostaglandin F2.alpha.],scaled lipid accumulation score,[6],≤ 0
O=C(OCc1ccccc1)[C@H](O)c1ccccc1 [(R)-benzyl Mandelate],scaled lipid accumulation score,[6],≤ 0
C=C(C)[C@@H](CC=C(C)C)C[C@@]12C[C@@H](CC=C(C)C)C(C)(C)[C@@](CC=C(C)C)(C(=O)C(C(=O)c3ccc(O)c(O)c3)=C1O)C2=O [Garcinol],scaled lipid accumulation score,[1],≤ 0
same,scaled lipid accumulation score,[2],≤ 0
same,scaled lipid accumulation score,[3],≤ 0
same,scaled lipid accumulation score,[5],≤ 0
C[C@@H](N)C1CCC(C(=O)Nc2ccncc2)CC1 (some centres undefined),scaled lipid accumulation score,[4],≤ 0
O=C(O)CCCC[C@@H]1CCSS1 [Thioctic acid],scaled lipid accumulation score,[5],≤ -0.027
CC/C(=C\C(=N\O)C(N)=O)C(C)[N+](=O)[O-] (centres undefined),scaled lipid accumulation score,[6],≤ 0
CC(C)CCC[C@@H](C)CCC[C@@H](C)CCCC(C)CC(=O)O (some centres undefined) [Phytanic Acid],scaled lipid accumulation score,[6],0.028
O=C(NCCS(=O)(=O)c1ccc(C(F)(F)F)cn1)c1ccc(Cl)cc1,scaled lipid accumulation score,[4],≤ -0.009
same,scaled lipid accumulation score,[5],≤ 0
C=CC(=O)Nc1cccc(Sc2nc(Nc3ccc(N4CCN(C)CC4)cc3)ncc2Cl)c1,scaled lipid accumulation score,[4],≤ 0
same,scaled lipid accumulation score,[5],0.466
Cc1nc(Nc2ncc(C(=O)Nc3c(C)cccc3Cl)s2)cc(N2CCN(CCO)CC2)n1 [Dasatinib],scaled lipid accumulation score,[1],≤ 0
same,scaled lipid accumulation score,[2],0.238
same,scaled lipid accumulation score,[3],0.602
same,scaled lipid accumulation score,[4],0.43
same,scaled lipid accumulation score,[5],0.646 and 0.707
Cc1nc(Nc2ncc(C(=O)Nc3c(C)cccc3Cl)s2)cc(N2CCN(CCO)CC2)n1 [listing 1 of 2 here],scaled lipid accumulation score,[3],1.18 (active)
same,scaled lipid accumulation score,[5],1.48 (active)
Cc1nc(Nc2ncc(C(=O)Nc3c(C)cccc3Cl)s2)cc(N2CCN(CCO)CC2)n1 [listing 2 of 2 here],scaled lipid accumulation score,[2],0.775
same,scaled lipid accumulation score,[5],0.677
O=S(=O)(c1ccccc1)N(CC(F)(F)F)c1ccc(C(O)(C(F)(F)F)C(F)(F)F)cc1,scaled lipid accumulation score,[6],0.1
same,scaled lipid accumulation score,[4],0.164
same,scaled lipid accumulation score,[5],0.741 and 0.112
N#Cc1ccc2c(c1)N(CCCN1CCC(O)CC1)c1ccccc1S2 [Periciazine],scaled lipid accumulation score,[5],0.107
CN1CCCC(CC2c3ccccc3Sc3ccccc32)C1.Cl.O (centres undefined) [Metixene hydrochloride],scaled lipid accumulation score,,1.12 (active)
CN1CCN(C2Cc3ccccc3Sc3ccc(Cl)cc32)CC1 (centres undefined),scaled lipid accumulation score,[5],0.378
"C[C@@H](O)CCC[C@@H](O)/C=C/[C@H]1C(O)CC(O)C1CCCCCCC(=O)O (stereo partly drawn) [15(R),19(R)-hydroxy Prostaglandin F1.alpha.]",scaled lipid accumulation score,[6],≤ 0
CC[C@@]1(O)C(=O)OCc2c1cc1n(c2=O)Cc2cc3c(CN(C)C)c(O)ccc3nc2-1 [Topotecan HCl],scaled lipid accumulation score,[4],≤ 0
same,scaled lipid accumulation score,[5],≤ 0
CC[C@@]1(O)C(=O)OCc2c1cc1n(c2=O)Cc2cc3c(CN(C)C)c(O)ccc3nc2-1 [Topotecan hydrochloride],scaled lipid accumulation score,library stock concentration: 4.4 mM,0.131
same,scaled lipid accumulation score,[5],0.196
CCc1c2c(nc3ccc(OC(=O)N4CCC(N5CCCCC5)CC4)cc13)-c1cc3c(c(=O)n1C2)COC(=O)[C@]3(O)CC [IRINOTECAN HCl )trihydrate)],scaled lipid accumulation score,[5],1.1 (active)
CCc1c2c(nc3ccc(OC(=O)N4CCC(N5CCCCC5)CC4)cc13)-c1cc3c(c(=O)n1C2)COC(=O)[C@]3(O)CC,scaled lipid accumulation score,[5],0.226
CCc1c2c(nc3ccc(O)cc13)-c1cc3c(c(=O)n1C2)COC(=O)[C@]3(O)CC,scaled lipid accumulation score,[4],≤ 0
same,scaled lipid accumulation score,[5],0.297 and ≤ -0.001
CC[C@@]1(O)C(=O)OCc2c1cc1n(c2=O)Cc2cc3c(CN(C)C)c(O)ccc3nc2-1,scaled lipid accumulation score,[5],≤ 0
CC[C@@]1(O)C(=O)OCc2c1cc1n(c2=O)Cc2cc3c(CN(C)C)c(O)ccc3nc2-1 [Topotecan hydrochloride hydrate],scaled lipid accumulation score,[5],≤ -0.055
CCc1c2c(nc3ccc(OC(=O)N4CCC(N5CCCCC5)CC4)cc13)-c1cc3c(c(=O)n1C2)COC(=O)[C@]3(O)CC [Irinotecan hydrochloride],scaled lipid accumulation score,[5],0.299
CCc1c2c(nc3ccc(OC(=O)N4CCC(N5CCCCC5)CC4)cc13)-c1cc3c(c(=O)n1C2)COC(=O)[C@]3(O)CC [Irinotecan],scaled lipid accumulation score,[4],0.151
same,scaled lipid accumulation score,[5],0.025
CC[C@@]1(O)C(=O)OCc2c1cc1n(c2=O)Cc2cc3c(CN(C)C)c(O)ccc3nc2-1 [Topotecan],scaled lipid accumulation score,library stock concentration: 4.7 mM,≤ 0
CCc1c2c(nc3ccc(OC(=O)N4CCC(N5CCCCC5)CC4)cc13)-c1cc3c(c(=O)n1C2)COC(=O)[C@]3(O)CC [Irinotecan HCl Trihydrate],scaled lipid accumulation score,[4],≤ 0
same,scaled lipid accumulation score,[5],0.228
